Reference: PubChem BioAssay (NCATS)
Records with an inconclusive call do not appear. Activity calls are given as the source filed them. The call rests on the fitted dose curve; in most records, active means well fitted inhibition curve with a large enough effect; inconclusive means small, poorly fitted or top-dose-only effect; inactive means no such curve, though single readings can be large or run the other way.

biological target: Cytochrome P450 3A4 (Homo sapiens) (UniProt P08684); assay: qHTS Assay for Inhibitors and Substrates of Cytochrome P450 3A4 (AID 884); conditions: recombinant CYP3A4, Luciferin-PPXE luminescence; series mostly up to 57.1 µM; further: nearly all actives have a fitted effect of over 50% in size
Sequence (P08684 whole entry, looked up): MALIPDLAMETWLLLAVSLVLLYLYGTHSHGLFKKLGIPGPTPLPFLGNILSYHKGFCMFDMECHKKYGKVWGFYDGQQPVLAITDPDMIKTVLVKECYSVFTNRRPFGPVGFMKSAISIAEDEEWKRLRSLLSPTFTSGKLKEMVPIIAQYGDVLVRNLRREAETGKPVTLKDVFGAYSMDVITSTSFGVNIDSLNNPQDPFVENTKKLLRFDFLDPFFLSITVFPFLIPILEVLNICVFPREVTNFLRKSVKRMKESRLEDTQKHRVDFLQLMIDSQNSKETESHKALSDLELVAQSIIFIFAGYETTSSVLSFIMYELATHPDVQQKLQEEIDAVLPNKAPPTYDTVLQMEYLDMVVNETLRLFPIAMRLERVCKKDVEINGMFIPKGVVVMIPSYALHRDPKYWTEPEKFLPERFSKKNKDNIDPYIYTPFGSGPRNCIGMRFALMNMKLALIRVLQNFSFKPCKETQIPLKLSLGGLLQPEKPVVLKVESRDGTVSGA
Description: NIH Molecular Libraries Screening Centers Network [MLSCN]
NIH Chemical Genomics Center [NCGC]
The P450 gene superfamily is involved in the metabolism and clearance of xenobiotics. This assay used human CYP3A4 to measure the dealkylation of luciferin-6' phenylpiperazinylyl (Luciferin-PPXE; […]) to luciferin. The luciferin is then measured by luminescence after the addition of a luciferase detection reagent. Luciferin-PPXE concentration in the assay was equal to its KM for CYP3A4. Inhibitors and some substrates limit the production of luciferin, and decrease measured luminescence.
NCGC Assay Protocol Summary:
Two uL of enzyme and substrate mix (final concentrations: 20nM CYP3A4, 25uM Luciferin-PPXE, 200mM KPO4) were dispensed into a white, solid bottom 1536-well microtiter plate. 23nL of compound was transferred by a pin tool. The plate was incubated at RT for 10 min. Two uL of an NADPH regeneration solution (Promega supplied reagent) was dispensed and the reaction was allowed to continue for 60 min at RT. Then the reaction was stopped by reconstituted luciferin detection buffer. After another 20 min of incubation the plate was read on the ViewLux (Perkin Elmer) at 60 sec exposure and 2x2 binning. This protocol was carried out with Promega-Glo reagents and further information can be found at http://www.promega.com/tbs/tb325/tb325.pdf. Data were normalized to the to AC100 inhibition (57 uM ketoconazole).
Keywords: P450, CYP3A4, Luciferase, MLSMR, MLSCN, NIH Roadmap, qHTS, NCGC

SMILES	outcome
COc1nc(C)nc(Cl)c1NC1=NCCN1	inactive
CCOC(=O)c1ncn2c1CN(C)C(=O)c1cc(F)ccc1-2	inactive
Cn1c(=O)c2[nH]cnc2n(C)c1=O	inactive
Nc1ccn([C@H]2CC[C@@H](CO)O2)c(=O)n1	inactive
CC(=O)OCC(CCn1cnc2cnc(N)nc21)COC(C)=O	inactive
CC(C)Cc1ccc(C(C)C(=O)O)cc1 (configuration not stated)	inactive
CCC1(C)CC(=O)NC1=O (configuration not stated)	inactive
O=c1[nH]cc(F)c(=O)[nH]1	inactive
CCC1(c2ccccc2)C(=O)NCNC1=O	inactive
Cc1cn([C@H]2C=C[C@@H](CO)O2)c(=O)[nH]c1=O	inactive
NCCCCCC(=O)O	inactive
CN(C)CCC=C1c2ccccc2C=Cc2ccccc21	inactive
Cn1c(=O)c2c(ncn2C)n(C)c1=O	inactive
COc1cc2nc(N(C)CCCNC(=O)C3CCCO3)nc(N)c2cc1OC (configuration not stated)	inactive
CC[C@@]1(O)C(=O)OCc2c1cc1n(c2=O)Cc2cc3c(CN(C)C)c(O)ccc3nc2-1	inactive
CCN1CCCC1CNC(=O)c1cc(S(=O)(=O)CC)c(N)cc1OC (configuration not stated)	inactive
COC(=O)Nc1nc2ccc(C(=O)c3cccs3)cc2[nH]1	inactive
CC12CC3CC(C)(C1)CC(N)(C3)C2	inactive
CN1CCC(=C2c3ccccc3CC(=O)c3sccc32)CC1	inactive
COc1cc2nc(N3CCN(C(=O)c4ccco4)CC3)nc(N)c2cc1OC	inactive
CN(Cc1cnc2nc(N)nc(N)c2n1)c1ccc(C(=O)N[C@@H](CCC(=O)O)C(=O)O)cc1	inactive
COc1ccc2c(c1)c(CC(=O)O)c(C)n2C(=O)c1ccc(Cl)cc1	inactive
